Experimental data: PubChem BioAssay (EPA / NIEHS)
Activity calls are given as the source filed them. How the source made its calls: active means hit-call score of the fitted dose curve at least 0.9, where 1 is the maximum; inactive means score below 0.9.

Legend:
Conditions in all cases: mRNA level, 48 h; actives raise or lower the signal
[1] = read-out: 3-Hydroxy-3-Methylglutaryl-CoA Synthase 2 (HMGCS2), HMGCS2 (gene 3158); test: LTEA_HepaRG_HMGCS2: Life Technologies and Expression Analysis (LTEA) Assay for 3-Hydroxy-3-Methylglutaryl-CoA Synthase 2 (HMGCS2) using HepaRG (AID 2283504)
How it was run: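 qRT-PCR read-out of HMGCS2 transcript, normalised to three housekeeping genes, in HepaRG cells after 48 h chemical exposure. Eight-point curves from 100 uM, half-log dilutions, 0.5% DMSO vehicle; gain or loss fitted relative to DMSO baseline.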

[2] = read-out: HGF (gene 3082); test: LTEA_HepaRG_HGF: Life Technologies and Expression Analysis (LTEA) Assay for Hepatocyte Growth Facto (HGF) using HepaRG (AID 2283505)
How it was run: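 HepaRG, 48 h dosing, 8-pt half-log series from 100 uM in 0.5% DMSO, duplicates. Readout: TaqMan qRT-PCR of HGF mRNA, housekeeping-normalized; bidirectional curve fit vs DMSO baseline.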

[3] = read-out: Insulin Like Growth Factor 1 (IGF1), IGF1 (gene 3479); test: LTEA_HepaRG_IGF1: Life Technologies and Expression Analysis (LTEA) Assay for Insulin Like Growth Factor 1 (IGF1) using HepaRG (AID 2283506)
How it was run: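 HepaRG, plated 48 h, then switched to serum-free induction media; test chemical 8-pt half-log from 100 uM (0.5% DMSO), duplicate, 48 h. Lysis in RLT, TaqMan qRT-PCR, norm. ACTB/GAPDH/POLR2A. Bidirectional fit vs DMSO.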

[4] = read-out: Intercellular Adhesion Molecule 1 (ICAM1), ICAM1 (gene 3383); test: LTEA_HepaRG_ICAM1: Life Technologies and Expression Analysis (LTEA) Assay for Intercellular Adhesion Molecule 1 (ICAM1) using HepaRG (AID 2283507)
How it was run: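 HepaRG, 48 h exposure, 8-pt half-log series from 100 uM, 0.5% DMSO vehicle, duplicates. Readout: TaqMan qRT-PCR mRNA, housekeeping-normalized (ACTB/GAPDH/POLR2A). Bidirectional curve fit vs DMSO baseline.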

[5] = read-out: Insulin-like growth factor-binding protein 1 (IGFBP1), IGFBP1 (gene 3484); test: LTEA_HepaRG_IGFBP1: Life Technologies and Expression Analysis (LTEA) Assay for Insulin-like growth factor-binding protein 1 (IGFBP1) using HepaRG (AID 2283508)
How it was run: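 qRT-PCR mRNA read-out (TaqMan, Fluidigm array), normalised to three housekeeping genes; HepaRG cells, 48 h exposure, 8-pt half-log series from 100 uM, 0.5% DMSO vehicle; bidirectional curve fit vs DMSO baseline.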

[6] = read-out: Interleukin 6 (IL6), IL6 (gene 3569); test: LTEA_HepaRG_IL6: Life Technologies and Expression Analysis (LTEA) Assay for Interleukin 6 (IL6) using HepaRG (AID 2283509)
How it was run: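 HepaRG cells exposed in duplicate for 48 h to eight half-log concentrations, top 100 uM, in 0.5% DMSO serum-free induction medium. mRNA measured by qRT-PCR, normalized to ACTB, GAPDH and POLR2A. Bidirectional fit versus DMSO.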

[7] = read-out: Interleukin 6 Receptor (IL6R), IL6R (gene 3570); test: LTEA_HepaRG_IL6R: Life Technologies and Expression Analysis (LTEA) Assay for Interleukin 6 Receptor (IL6R) using HepaRG (AID 2283510);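 on AC50: differentiated human HepaRG liver cells in serum-free induction medium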
How it was run: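 Readout is IL6R transcript level by TaqMan qRT-PCR, normalized to three housekeeping genes and fitted bidirectionally against 0.5% DMSO controls. Human HepaRG cells received chemicals for 48 h in serum-free induction medium, highest concentration 100 uM.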

[8] = read-out: Potassium channel subfamily K member 1 (KCNK1), KCNK1 (gene 3775); test: LTEA_HepaRG_KCNK1: Life Technologies and Expression Analysis (LTEA) Assay for Potassium channel subfamily K member 1 (KCNK1) using HepaRG (AID 2283511)
How it was run: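 Differentiated HepaRG cells, 48 h exposure in serum-free induction medium with 0.5% DMSO; 8 concentrations, half-log from 100 uM, duplicate. KCNK1 mRNA by qRT-PCR, normalized to ACTB, GAPDH, POLR2A; bidirectional fit vs DMSO.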

[9] = read-out: Keratin 19 (KRT19), KRT19 (gene 3880); test: LTEA_HepaRG_KRT19: Life Technologies and Expression Analysis (LTEA) Assay for Keratin 19 (KRT19) using HepaRG (AID 2283512)
How it was run: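 HepaRG, 48 h chemical exposure, 8-pt half-log CRC from 100 uM, 0.5% DMSO vehicle, duplicates. Readout: TaqMan qRT-PCR of KRT19 mRNA, housekeeping-normalized (ACTB/GAPDH/POLR2A). Bidirectional fit vs DMSO baseline.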

[10] = read-out: JUN Transcription Factor, JUN (gene 3725); test: LTEA_HepaRG_JUN: Life Technologies and Expression Analysis (LTEA) Assay for JUN Transcription Factor using HepaRG (AID 2283513)
How it was run: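 Cells plated 48 h, medium switched to serum-free induction medium, then dosed 48 h (100 uM top, half-log dilutions, 0.5% DMSO). RNA isolated; JUN measured by qRT-PCR against three housekeeping genes; gain or loss fitted relative to DMSO.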

Measured: AC50

OCCOCCO
not listed: [9] | [10]
inactive: all other assays above

Cc1ccc(N=C=O)cc1N=C=O
active: [1] 68.7 µM | [4] 24 µM | [5] 29.4 µM | [6] 73.5 µM
inactive: [2] | [3] | [7]

[O-][Cl+]O
not listed: [8] | [9] | [10]
inactive: all other assays above

[As]#[In]
not listed: [9] | [10]
inactive: all other assays above

CCCCCCCCCCCCCN1CC(C)OC(C)C1 (stereo unspecified)
not listed: [9] | [10]
inactive: all other assays above

Clc1ccccc1Cl
not listed: [8] | [9] | [10]
inactive: all other assays above

Clc1ccc(C(c2ccc(Cl)cc2)C(Cl)Cl)cc1
not listed: [9] | [10]
inactive: all other assays above

O=C(O)C1C2CCC(O2)C1C(=O)O (stereo unspecified)
active: [1] 72.6 µM | [3] 73.6 µM | [5] 93.3 µM | [6] 16.5 µM | [7] 26.4 µM
inactive: [2] | [4]

C=CCc1ccc2c(c1)OCO2
not listed: [8] | [9] | [10]
inactive: all other assays above

CCOc1cccc(C2(N3CCN(c4ccccc4)CC3)CCC(C)CC2)c1 (stereo unspecified)
not listed: [8] | [9] | [10]
inactive: all other assays above

CN(C)C(=O)Nc1ccc(Cl)cc1
not listed: [9] | [10]
inactive: all other assays above

COc1cc(C=O)cc2c1[C@H](COC(N)=O)[C@]1(OC(C)=O)ON2C[C@H]2[C@@H]1N2C(C)=O
inactive: [2]
active: [1] 0.827 µM | [3] 0.5 µM | [4] 1.31 µM | [5] 4.86 µM | [6] 1.52 µM | [7] 24.7 µM

Brc1ccc(Oc2ccccc2)cc1
not listed: [9] | [10]
inactive: all other assays above

Oc1ccc2ccc3cccc4ccc1c2c34
active: [9] 8.53 µM
not listed: [10]
inactive: all other assays above

O=C(N[C@H](c1ccccc1)[C@@H]1CN2CCC1CC2)c1c(Cl)ccc(C(F)(F)F)c1Cl
inactive: [2] | [7]
active: [1] 72.8 µM | [3] 46.2 µM | [4] 66.6 µM | [5] 34.8 µM | [6] 74.8 µM

CC(C)COC(=O)c1ccccc1C(=O)OCC(C)C
not listed: [8] | [9] | [10]
inactive: all other assays above

OCCCBr
not listed: [9] | [10]
inactive: all other assays above

COC(=O)Nc1nc2ccccc2[nH]1
not listed: [9] | [10]
inactive: all other assays above

CC(O)CCO (stereo unspecified)
not listed: [10]
inactive: all other assays above

[Cl-].[Cl-].[Hg+2]
not listed: [8] | [9] | [10]
inactive: all other assays above

Cn1cc(-c2ccccc2)c(=O)c(-c2cccc(C(F)(F)F)c2)c1
active: [5] 50 µM
not listed: [8] | [9] | [10]
inactive: all other assays above

CC(C)(O)c1cnn2c(-c3ccc(F)c(-c4c(F)cccc4C#N)c3)cnc2n1
inactive: [2] | [4] | [5] | [6] | [7]
active: [1] 13.1 µM | [3] 1.35 µM

CCC(C)c1ccc(O)cc1 (stereo unspecified)
not listed: [9] | [10]
inactive: all other assays above

CCNS(=O)(=O)C(F)(F)C(F)(F)C(F)(F)C(F)(F)C(F)(F)C(F)(F)C(F)(F)C(F)(F)F
active: [3] 48.2 µM
not listed: [8] | [9] | [10]
inactive: all other assays above

Cc1cccc(N)c1N
inactive: [2] | [4] | [6] | [7]
active: [1] 50 µM | [3] 50 µM | [5] 22.9 µM

Clc1ccc(Cl)c(Cl)c1
active: [1] 50 µM
not listed: [9] | [10]
inactive: all other assays above

O=C(Nc1ccccc1)c1ccccc1I
active: [3] 19.1 µM | [5] 34.8 µM | [9] 22.6 µM
not listed: [10]
inactive: all other assays above

COP(=S)(OC)SCN1C(=O)c2ccccc2C1=O
not listed: [9]
inactive: all other assays above

Nc1ccc(Cl)cc1N
inactive: [4] | [8] | [10]
active: [1] 34.1 µM | [2] 33.6 µM | [3] 25 µM | [5] 16.1 µM | [6] 73.4 µM | [7] 34.2 µM

O=P(OCCCl)(OCCCl)OCCCl
inactive: all assays above

CCC[CH2][Sn]([Cl])([CH2]CCC)[CH2]CCC
active: [1] 1.24 µM | [2] 50 µM | [3] 4.72 µM | [5] 2.29 µM | [6] 2.73 µM | [7] 50 µM | [8] 2.85 µM | [9] 0.297 µM | [10] 3.32 µM
inactive: [4]

Cc1ccc(N)c(N)c1
active: [9] 32.8 µM
inactive: all other assays above

Cc1cc(N=Nc2ccccc2C)ccc1N
inactive: [2] | [4] | [6] | [8]
active: [1] 12.8 µM | [3] 4.25 µM | [5] 9.92 µM | [7] 2.45 µM | [9] 17.2 µM

O=C1CCCO1
active: [1] 50 µM
not listed: [9]
inactive: all other assays above

N#CC(Br)Br
not listed: [9]
inactive: all other assays above

CC(C)(C)OOC(=O)c1ccccc1
not listed: [10]
inactive: all other assays above

ClC1=C(Cl)[C@]2(Cl)[C@H]3[C@H]([C@@H]4C=C[C@H]3C4)[C@@]1(Cl)C2(Cl)Cl
inactive: all assays above

Nc1ccc(Oc2ccc(N)cc2)cc1
not listed: [10]
inactive: all other assays above

Nc1ccc(N=Nc2ccccc2)cc1
active: [1] 24.6 µM | [3] 12.8 µM | [4] 30.9 µM | [7] 13 µM
not listed: [9]
inactive: all other assays above

CCCSC(=O)N(CCC)CCC
inactive: all assays above

Cc1ccc(N)cc1
not listed: [10]
inactive: all other assays above

CCCCOC(=O)c1ccccc1C(=O)OCc1ccccc1
inactive: all assays above

c1ccc(NNc2ccccc2)cc1
inactive: all assays above
